# Screens as filed in PubChem.
# Rows were chosen to be rich in hits. Some 4.7% of all compounds tested hit in one or more screens of this group.
# tim23-1 inh: inhibits growth of tim23-1 mutant yeast; S. cerevisiae tim23-1 growth, BacTiter-Glo luminescence, 24 h; inhibition, % at 20 µM; actives 1.3% (n = 330,000);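 active = growth inhibition of the mutant yeast at or above 50%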;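 also: temperature-sensitive mutant grown at 25 °C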
# tim10-1 inh: growth inhibitors of tim10-1 mutant yeast | S. cerevisiae tim10-1 ts strain growth, BacTiter-Glo, 24 h | inhibition, % at 20 µM | actives 2.2% (n = 330,000) | AID 463190;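 active = inhibition of at least 40%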;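 also: mutant grown at 25 °C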
# PfHsp90 yeast 2: growth inhibition of yeast expressing Plasmodium Hsp90; S. cerevisiae expressing PfHsp90, BacTiter-Glo ATP, 48 h; yeast lacking PDR1 and PDR3 efflux regulators; inhibition, % at 9.4 µM; actives 0.32% (n = 310,000); AID 504621;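 active = every replicate shows inhibition above about 80%, whatever the replicate mean, limit read from the data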
# ATG4B inh: inhibitors of human ATG4B cysteine protease; AID 504462; Q9Y4P1; actives 0.51% (n = 340,000); inhibition, % at 8.33 µM; ATG4B cleavage of LC3-PLA2, NBD-HPC fluorescence, 1 h; in the data active = inhibition above about 40%
# Target sequence (Q9Y4P1 whole entry, looked up): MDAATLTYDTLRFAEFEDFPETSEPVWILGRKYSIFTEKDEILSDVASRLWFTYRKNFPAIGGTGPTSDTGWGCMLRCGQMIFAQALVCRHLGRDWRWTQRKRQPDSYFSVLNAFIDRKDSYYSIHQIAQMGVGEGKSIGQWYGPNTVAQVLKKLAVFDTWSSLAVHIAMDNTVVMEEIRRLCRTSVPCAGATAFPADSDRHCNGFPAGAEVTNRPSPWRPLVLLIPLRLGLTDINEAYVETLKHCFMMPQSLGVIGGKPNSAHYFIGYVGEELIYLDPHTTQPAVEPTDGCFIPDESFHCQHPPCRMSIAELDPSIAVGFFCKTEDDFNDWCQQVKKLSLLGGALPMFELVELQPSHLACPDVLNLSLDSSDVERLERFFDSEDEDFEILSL
# TIM10 inh: inhibits growth of TIM10 yeast strain. S. cerevisiae TIM10 strain growth, BacTiter-Glo luminescence, 24 h. inhibition, % at 10 µM. actives 1.4% (n = 330,000);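 active = inhibition of 40% or more at the single tested concentration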;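 also: wild-type TIM10 isogenic control strain grown at permissive 25 °C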
# SKKanGAS inh: SKKanGAS growth inhibition; S. pyogenes SKKanGAS, kanamycin growth, BacTiter-Glo, 6 h; inhibition, % at 7.5 µM; actives 1.3% (n = 300,000); AID 1662;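 active = mean replicate score, as percent of positive control median, at least 50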;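 also: strain carries kanamycin resistance gene driven by streptokinase promoter and grows in 40 µg/ml kanamycin; loss of luminescence reflects streptokinase promoter inhibition or plain growth inhibition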
# Numbers stand for hits; i = inactive; nt = not tested or not shown.
SMILES,tim23-1 inh,tim10-1 inh,PfHsp90 yeast 2,ATG4B inh,TIM10 inh,SKKanGAS inh
Cc1cccc(Nc2nc(N)c([N+](=O)[O-])c(N3CC(C)CC(C)C3)n2)c1 (stereo not given),i,i,101.1,i,i,i
CCCNC(=S)N1CCN(c2nc(-c3ccc(C)cc3)cs2)CC1,i,i,i,i,i,i
Cc1cccc(NC2=NC(C)(C)N=C(N)N2)c1,i,i,i,i,i,111.0
Cc1cc(C)c(NC(=O)c2cccs2)c(C)c1NC(=O)c1cccs1,i,i,i,i,i,i
COc1cc(Cc2cc(N)nc(N)n2)cc(OC)c1OC,i,i,i,i,i,70.8
Cc1nnc(N2CCC(C(=O)N3CCCCC3)CC2)c2nn(-c3ccc(Cl)cc3)c(C)c12,i,i,i,52.8,i,i
CCc1ccc2oc(C(=O)Nc3nonc3C)c(C)c2c1,i,i,i,i,i,i
CCc1ccc(OCC(=O)NNC(=S)NC(=O)C2CC2)c(Br)c1,i,i,107.6,i,i,nt
O=c1[nH]c(Nc2ccccc2)cc2cc(Br)ccc12,i,i,i,i,i,i
C=CCn1c(=N)c(S(=O)(=O)c2ccc(C)c(C)c2)cc2c(=O)n3ccccc3nc21,i,i,i,i,i,i
c1ccc(C2NCCn3cccc32)cc1 (stereo not given),i,i,i,i,i,i
Oc1c(Cl)cc(Cl)cc1/C=N/c1nc(-c2ccc(Cl)cc2)cs1,i,i,i,i,i,i
Oc1ccccc1C1CC(c2cccs2)=NC(c2ccc(Cl)cc2)N1 (stereo not given),i,i,i,i,i,i
O=C1CC(N2CCN(C3CC(=O)N(CCc4ccccc4)C3=O)CC2)C(=O)N1CCc1ccccc1 (stereo not given),i,i,i,i,i,i
C/C(=N\NC(=O)COc1ccccc1-c1ccccc1)c1ccccn1,i,i,nt,i,i,83.3
O=C(c1ccco1)N1c2ccccc2Sc2ccccc21,i,i,i,i,i,i
Cc1cc(/C=C2/C(=N)N3C(=NC2=O)SN=C3S(C)(=O)=O)c(C)n1-c1ccccc1F,i,i,i,i,i,56.2
COC(=O)c1cc(=O)nc2sc(-c3ccccc3)nn12,i,i,nt,i,i,i
COc1cc([N+](=O)[O-])cc(/C=N/NC(=O)c2cc(-c3ccccc3)nc3ccccc23)c1O,i,i,i,i,i,95.0
CC1=NN(C(N)=S)C(=O)C1N=Nc1c(Cl)cc([N+](=O)[O-])cc1Cl (stereo not given),i,i,i,i,i,50.2
CCN(Cc1ccccc1)S(=O)(=O)c1ccc(C(=O)Nc2nnc(C3CC3)o2)cc1,i,i,i,i,i,97.6
FC(F)(F)c1cccc(Nc2nc(N3CCCC3)nc(N3CCCC3)n2)c1,i,i,i,i,i,75
O=C(Cc1ccccc1)Nc1ccccc1N1CCCC1,i,i,i,i,i,i
O=C(Nc1nnc(-c2ccc3c(c2)CCCC3)o1)C1CCCCC1,i,i,i,i,i,81
COCc1nnc(NC(=O)c2ccc(S(=O)(=O)N(C)C3CCCCC3)cc2)o1,i,i,i,i,i,61.7
SMILES,tim23-1 inh,tim10-1 inh,PfHsp90 yeast 2,ATG4B inh,TIM10 inh,SKKanGAS inh
Cc1cccc(C)c1OCC(=O)Nc1ccccc1N1CCCCC1,i,i,i,i,i,85.7
CC(Oc1ccc(Cl)cc1Cl)C(=O)NC(=S)N1CCc2ccccc21 (stereo not given),i,i,i,i,i,104.4
CC(C)(C)C(=O)NCC12C=CC(O1)C1C(=O)N(c3ccccc3)C(=O)C12 (stereo not given),i,i,103.6,i,i,i
Cc1c(C(=O)N2CCN(Cc3ccccc3)CC2)sc2ncnc(N3CCOCC3)c12,i,i,i,i,i,i
CC(/C=N/NC(=O)c1ccncc1)=C\c1ccccc1,i,i,i,i,i,i
NC(=O)c1ccc(SCC(=O)OCC(=O)NCc2ccco2)c([N+](=O)[O-])c1,i,i,i,i,i,i
O=C1/C(=C\c2ccc(Cl)c(Cl)c2)CN(C(=O)CCN2CCOCC2)C/C1=C/c1ccc(Cl)c(Cl)c1,nt,nt,107,i,nt,nt
CC1CN(C(=O)COC(=O)c2cc(=O)c3ccccc3o2)CC(C)O1 (stereo not given),i,i,i,i,i,i
COC(=O)CC[C@@H](C(=O)O)N1C(=O)c2ccccc2C1=O,i,i,i,i,i,i
Cc1ccc(C(=O)NC(=S)NNC(=O)c2cccc([N+](=O)[O-])c2)cc1,i,i,i,i,i,74.0
CC(=NNc1nc2ccccc2o1)c1cc2ccccc2cn1,nt,nt,144.7,i,nt,nt
COc1ccc(/C=C/C(=O)NC(=S)NNC(=O)Cc2cccs2)cc1OC,i,i,i,i,i,67.1
CC(C)(C)C1CC=C2C(C#N)=C(N)C(C#N)(C#N)C(c3cccs3)C2C1 (stereo not given),i,i,nt,nt,i,53.6
O=C(CCO)c1ccc(O)cc1,i,i,i,i,i,i
COc1ccc(NC(=O)c2cccc(N3C(=O)NC4CC3(C)Oc3ccccc34)c2)cc1 (stereo not given),i,i,nt,i,i,i
Cc1[nH]c(-c2ccccn2)nc(=S)c1Cl,i,i,i,i,i,88.2
O=C1c2cc(Cl)ccc2-c2c(O)cc(Cl)cc21,nt,nt,97.0,i,nt,nt
COc1ccc(NC(=O)CSc2nc(O)cc(=O)n2-c2ccccc2)cc1,i,i,i,i,i,88.3
CCc1ccc(OCC(=O)NNC(=S)NC(=O)C2CCCCC2)c(Br)c1,i,i,i,i,i,89.9
O=[N+]([O-])c1ccc(Oc2ccc(S(=O)(=O)Nc3ccccc3)cc2)cc1,i,i,nt,i,i,i
Cc1ccc(Cn2c(O)c(N=NC(=S)Nc3ccccc3F)c3ccccc32)cc1,i,i,i,i,i,61.2
CCOC(=O)c1nn(-c2ccccc2Cl)c(=O)cc1OCC(=O)Nc1cccc(OC)c1,i,i,i,i,i,53
COCCCn1c(=O)/c(=C\c2ccccc2OC(C)C)s/c1=C(/C#N)C(=O)Nc1ccc(C(=O)O)cc1,i,i,i,i,i,54
Cn1c(=O)c(C(=O)NNC(=O)c2cccc(Cl)c2)c(O)c2ccccc21,i,i,i,i,i,62
C=CCC[C@H](Cc1ccc(F)cc1)C(=O)OC[C@@H](NC(=O)[C@@H](CC=C)CC(=O)N(CCO)Cc1ccccc1)C(C)(C)C,i,i,i,i,i,nt
COc1ccc(-n2ccnc(SCC(=O)NC3CCCC3)c2=O)cc1,i,i,i,i,i,i
COc1cc(/C=C/C(=O)OCc2cn3cc(Cl)ccc3n2)ccc1O,i,i,i,i,i,i
COc1ccc(C)cc1N=Nc1ccc(O)c2ncccc12,nt,nt,109,i,nt,94
CC(C)Nc1nc(NC(C)C)nc(N(C)N)n1,i,i,i,i,i,56
